Measurements published in PubChem BioAssay (EPA / NIEHS).
The source made the active and inactive calls. How the source made its calls: active means hit-call score of the fitted dose curve at least 0.9, where 1 is the maximum; inactive means score below 0.9.

What follows are compounds tested against Retinoic acid receptor alpha (Homo sapiens) (UniProt P10276) (assay: ATG_DR5_RAR_CIS: Attagene CIS-FACTORIAL HepG2 Assay for human Retinoic Acid Receptor Alpha (RARE), DR5 submotif (AID 2282934;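 on AC50: reporter responds to endogenous RAR alpha beta and gamma in HepG2 not RARA alone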)). Details: HepG2 Attagene cis-factorial RARE DR5 reporter, mRNA; actives raise or lower the signal.
Retinoic acid receptor alpha (Homo sapiens), sequence (P10276 whole entry, looked up): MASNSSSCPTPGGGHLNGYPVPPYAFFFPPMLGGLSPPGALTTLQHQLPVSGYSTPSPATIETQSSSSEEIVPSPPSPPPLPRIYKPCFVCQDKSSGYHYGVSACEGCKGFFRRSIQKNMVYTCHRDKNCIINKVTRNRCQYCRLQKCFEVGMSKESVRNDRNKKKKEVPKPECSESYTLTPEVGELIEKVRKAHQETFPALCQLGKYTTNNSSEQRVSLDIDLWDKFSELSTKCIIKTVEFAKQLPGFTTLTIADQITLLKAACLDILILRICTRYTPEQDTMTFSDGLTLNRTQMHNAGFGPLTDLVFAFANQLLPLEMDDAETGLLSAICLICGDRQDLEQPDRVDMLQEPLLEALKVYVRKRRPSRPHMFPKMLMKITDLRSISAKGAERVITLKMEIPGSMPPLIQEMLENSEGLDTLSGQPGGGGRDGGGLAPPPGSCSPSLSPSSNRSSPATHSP
Procedure: ATG_CIS is a cell-based, multiplexed-readout assay that uses HepG2, a human liver cell line, with measurements taken at 24 hours after chemical dosing in a 24-well plate.ATG_DR5_RAR_CIS is one of 52 assay component(s) measured or calculated from the ATG_CIS assay. It is designed to make measurements of mRNA induction, a form of inducible reporter, as detected with fluorescence intensity signals by Reverse transcription polymerase chain reaction (RT-PCR) and Capillary electrophoresis technology.Data from the assay component ATG_DR5_RAR_CIS was analyzed into 1 assay endpoint. This assay endpoint, ATG_DR5_CIS, was analyzed with bidirectional fitting relative to DMSO as the negative control and baseline of activity. Using a type of inducible reporter, measures of mRNA for gain or loss-of-signal activity can be used to understand the reporter gene at the transcription factor-level as they relate to the gene RARA and RARB and RARG. Furthermore, this assay endpoint can be referred to as a primary readout, because this assay has produced multiple assay endpoints where this one serves a reporter gene function. To generalize the intended target to other relatable targets, this assay endpoint is annotated to the nuclear receptor intended target family, where the subfamily is non-steroidal.
Human liver HepG2 cells are transiently transfected with multiple reporter transcription units (MRTUs) in 6-well plates using FuGene 6 reagent (Roche; 3 ml FuGene/1 mg DNA). The MRTU constructs are regulated by a cis-regulating element (promoter). […] A major difference between the CIS and TRANS system is that in CIS activities of endogenous TFs are measured, whereas the TRANS assay evaluates changes in activities of exogenous, chimeric NR-Gal4 proteins. […] At the end of 24 hour incubation, total RNA was isolated using TriZol reagent (Invitrogen). The isolated RNA is then reverse-transcribed using oligo(dT) primer and Mo-MLV reverse transcriptase (Invitrogen) with DNAse I (Ambion) treatment for 30 min. The one-tenth of the produced cDNA was amplified by PCR using Taq DNA polymerase (Invitrogen) and two reporter sequence-specific primers. The PCR products were fluorescently labeled by primer extension with 6-arboxyfluorescein (6-FAM) 5'-labeled reporter sequence-specific primer (2 min at 95 C, 20 s at 68 C and 10 min at 72 C) and these products were digested with 5U of HpaI (New England Biolabs) for 2h at 37 C. The fragments were purified using Qiaquick PCR columns (Qiagen), analyzed on an ABI 3130xL genetic analyzer (Applied Biosystems) with peak positions identified by using a set of X-rhodamine (ROX)-labeled MapMarker1000 molecular weight standards (BioVentures). The raw capillary electrophoresis data was processed using Attagraph software (Attagene).

SMILES	outcome	AC50
CC1(C)C(C=C(Cl)Cl)C1C(=O)OC(C#N)c1cccc(Oc2ccccc2)c1 (stereo not given)	inactive	–
CCNP(=S)(OC)O/C(C)=C/C(=O)OC(C)C (stereo not given)	–	13.6 µM (active)
CCNC(=O)NC(=O)C(C#N)=NOC	inactive	–
Cc1ccc(N=CN(C)C=Nc2ccc(C)cc2C)c(C)c1	inactive	–
COc1cc(Cl)c(OC)cc1Cl	inactive	–
O=c1n(Cl)c(=O)n(Cl)c(=O)n1Cl	inactive	–
Cn1c(-c2ccccc2)cc(-c2ccccc2)[n+]1C	inactive	–
CC1(C)CCC(=Cc2ccc(Cl)cc2)C1(O)Cn1cncn1 (stereo not given)	–	18.8 µM (active)
O=C1C2CC=CCC2C(=O)N1SC(Cl)(Cl)Cl (stereo not given)	inactive	–
COCc1cnc(C2=NC(C)(C(C)C)C(=O)N2)c(C(=O)O)c1 (stereo not given)	inactive	–
CC1(C)C(C(=O)OC(C#N)c2cccc(Oc3ccccc3)c2)C1(C)C (stereo not given)	–	3.62 µM (active)
CCOc1nc(C(Cl)(Cl)Cl)ns1	inactive	–
CC(C)N1C(=O)c2ccccc2NS1(=O)=O	inactive	–
CNC(=O)N(C)c1nnc(C(C)(C)C)s1	inactive	–
Cc1cc(C)nc(Nc2ccccc2)n1	inactive	–
OC(c1ccc(Cl)cc1)(c1ccc(Cl)cc1)C(Cl)(Cl)Cl	inactive	–
Clc1nc(Cl)nc(Nc2ccccc2Cl)n1	inactive	–
C=C(C)CN(CC)c1c([N+](=O)[O-])cc(C(F)(F)F)cc1[N+](=O)[O-]	–	18.4 µM (active)
COP(=O)(OC)O/C(C)=C/C(=O)N(C)C	inactive	–
CCOC(=O)C(C)OC(=O)c1cc(Oc2ccc(C(F)(F)F)cc2Cl)ccc1[N+](=O)[O-] (stereo not given)	inactive	–

SMILES	outcome	AC50
CC(C)=CC1C(C(=O)OCc2coc(Cc3ccccc3)c2)C1(C)C (stereo not given)	–	8.01 µM (active)
COCC(=O)N(c1c(C)cccc1C)C(C)C(=O)OC (stereo not given)	inactive	–
COP(=S)(OC)SCn1nnc2ccccc2c1=O	inactive	–
COC(=O)c1c(C(F)F)nc(C(F)(F)F)c(C2=NCCS2)c1CC(C)C	inactive	–
CCCN(CC)CC1COC2(CCC(C(C)(C)C)CC2)O1 (stereo not given)	–	2.75 µM (active)
N#CN=C1SCCN1Cc1ccc(Cl)nc1	inactive	–
CS(=O)(=O)c1cc(C(F)(F)F)ccc1C(=O)c1cnoc1C1CC1	inactive	–
O=C(O)c1c(Cl)ccc2cc(Cl)cnc12	inactive	–
O=C(Nc1ccccc1-c1ccc(Cl)cc1)c1cccnc1Cl	inactive	–
CCN(CC)c1nc(C)cc(OP(=S)(OC)OC)n1	inactive	–
O=P(O)(O)CCCl	inactive	–
CC(C)(C)C(=O)C(Oc1ccc(Cl)cc1)n1cncn1 (stereo not given)	–	12.8 µM (active)
CN=C=S	inactive	–
CCOP(=S)(OCC)Oc1nc(Cl)n(C(C)C)n1	inactive	–
Cc1cnc(C2=NC(C)(C(C)C)C(=O)N2)c(C(=O)O)c1 (stereo not given)	–	35.4 µM (active)
Cc1c(COC(=O)[C@@H]2[C@H](/C=C(\Cl)C(F)(F)F)C2(C)C)cccc1-c1ccccc1	inactive	–
CCCCC(C#N)(Cn1cncn1)c1ccc(Cl)cc1 (stereo not given)	inactive	–
CNC(=O)Oc1cccc2ccccc12	inactive	–
CC(C)Oc1cccc(NC(=O)c2ccccc2C(F)(F)F)c1	–	9.42 µM (active)
COC(=O)N(C(=O)N1CO[C@@]2(C(=O)OC)Cc3cc(Cl)ccc3C2=N1)c1ccc(OC(F)(F)F)cc1	inactive	–
